# Out of some 4,100 compounds screened, about 1,600 (39%) were called active. Not shown: some 25% with an inconclusive outcome. The call rests on the fitted dose curve; in most records, active means well fitted inhibition curve with a large enough effect; inconclusive means small, poorly fitted or top-dose-only effect; inactive means no such curve, though single readings can be large or run the other way. The list shows a part of the results. A call without a number means that no potency is given here.
# Test: qHTS Validation assay for Inhibitors of Plasmodium falciparum Dd2 growth in vitro; further: nearly all actives have a fitted effect of over 70% in size
# Conditions: P. falciparum Dd2 in RBCs, SYBR Green growth, 72 h; series mostly up to 28.7 µM
# Procedure, shortened: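 P. falciparum Dd2-infected red blood cells (2.5% hematocrit, 0.3% parasitemia) grown 72 h at 37 °C under 5% O2 with compounds in a titration, 29 uM to 0.5 nM final. Growth read as SYBR Green-1 fluorescence after ~16 h lysis; artesunate 300 nM as positive control.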
# Potency means the concentration at half of the fitted maximal effect.
row,SMILES,Potency
1,COc1cccc([S+](=O)([O-])N2CCC3(CC2)C(=NC2CCCCC2)NC(=O)N3c2cc(F)cc(F)c2)c1,inactive
2,C=CCCC(CN1CCCC1)Oc1ccc(C(=O)N2CCCC2)cn1 (stereo not drawn),13.3 µM (active)
3,O=C(CNC1=NCCC1)c1ccc2c(c1)OCCO2,inactive
4,CC1CCN(Cc2c(O)ccc3c(=O)c(Oc4ccccc4Cl)c(C(F)(F)F)oc23)CC1,1.33 µM (active)
5,CN(CC1(C)CCOCC1)C(=O)c1ccco1,inactive
6,CN(C)CCCn1cnc2c(c1=N)C(c1ccccc1)c1ccc3ccccc3c1O2 (stereo not drawn),3.76 µM (active)
7,CNS(=O)(=O)c1cn(CC(=O)N2CCN(c3ccc(C(C)=O)cc3)CC2)cc1S(=O)(=O)NC,inactive
8,CC(C)Oc1ccc(C(CCNCc2ccc(O)cc2)c2ccccc2)cc1 (stereo not drawn),0.668 µM (active)
9,CC1CCc2cc(F)ccc2N1C(=O)CSc1nnc2c(n1)[nH]c1ccc(F)cc12 (stereo not drawn),8.41 µM (active)
10,COc1nccnc1NC1CCN(C(=O)Cc2ccccc2)CC1,inactive
11,COc1cccc(OCCn2cc(C(=O)c3ccco3)c3ccccc32)c1,inactive
12,Cc1ccc(-n2ncc3c(NCc4ccco4)ncnc32)cc1C,15 µM (active)
13,CCn1cc(C(=O)NCCCN2CCCC(C)C2)c(=O)c2cc(S(=O)(=O)N(C)C3CCCCC3)ccc21 (stereo not drawn),8.41 µM (active)
14,O=C(c1cccs1)N1CCC(O)(c2ccccc2)[C@H](N2CCCC2)C1 (stereo partly drawn),9.44 µM (active)
15,CCCn1c2c(c(=N)c3c1CCC3)CCC2,13.3 µM (active)
16,CCC(C)NC(=O)C1COC2(CCN(C(=O)c3cccc(Cl)c3)CC2)N1C(=O)c1ccccc1C (stereo not drawn),inactive
17,CCOC(=O)C1CCN(C(=O)c2cc3c(n2C)CCN(Cc2ccccc2)C3)CC1,10.6 µM (active)
18,O=C(NCc1nc(-c2ncccn2)no1)c1csc(-c2cccs2)n1,inactive
19,CCOC(=O)c1c(NC(=O)CSc2nc3ccccc3c(=O)n2-c2ccccc2)sc(C(C)=O)c1C,13.3 µM (active)
20,Cn1c(=O)c2ccnn2c2ccc(C(=O)NCCN3CCC(N4CCCCC4)CC3)cc21,inactive

row,SMILES,Potency
1,CN(C)CCNC(=O)c1nc2nc(-c3ccccc3)c(-c3cccc(F)c3)cc2n1C,19.3 µM (active)
2,CCC(C)(C)n1nnnc1C(c1cccnc1)N1CCN(c2cccc(C(F)(F)F)c2)CC1 (stereo not drawn),6.68 µM (active)
3,COc1ccc2nc3oc(C(=O)NCc4cccs4)cc3cc2c1,inactive
4,CCc1cccc(NC(=O)N2CCc3nc4cc(-c5ccc(OC)cc5)[nH]n4c(=O)c3C2)c1,inactive
5,Cc1ccc(-n2nc3c(=O)n(CCCC(=O)NCc4ccccc4F)nc(C)c3c2C)cc1,inactive
6,CCCc1nn2c(=O)cc(COC(=O)c3cccc(NC(=O)COc4ccccc4C)c3)nc2s1,13.3 µM (active)
7,CCc1ccc(CNC(=O)c2ccc(-c3nc(CSc4ccc(C)cc4)c(C)o3)cc2)cc1,inactive
8,Cc1cc(=O)n(CC(=O)NCc2ccccc2Br)c(N(C)Cc2ccccc2)n1,inactive
9,NC1=NC[C@@H](Cc2ccc(O)cc2)N1CCCCC1CCCCC1,4.73 µM (active)
10,CCOC(=O)c1cnc(-n2nc(C)cc2C)nc1NNc1nc(-c2ccccc2)cc(-c2ccccc2)n1,2.11 µM (active)
11,CCOc1ccc(NC(=O)c2oc3ccccc3c2NC(=O)c2cc(C)cc(C)c2)cc1,inactive
12,O=C(CCCCn1c(=O)c2ccccc2n(CC(=O)Nc2ccccc2)c1=O)NCc1ccccc1Cl,inactive
13,COc1ccccc1N(CC(=O)Nc1cc(C)cc(C)c1)S(C)(=O)=O,inactive
14,COc1ccc(C(=O)N2CCOCC3(CN(Cc4ccccc4)C3)C2)c(OC)n1,inactive
15,Cc1cc(=O)n2[nH]c(NC(=O)c3cccc(Cl)c3)nc2n1,inactive
16,Cc1cc(C)c(S(=O)(=O)Nc2cc(-c3cn4ccccc4n3)ccc2C)cc1C,inactive
17,COc1ccc(-n2nc(C3CCN([S+](=O)([O-])c4cccc(C(F)(F)F)c4)CC3)[nH]c2=O)cc1,inactive
18,CCCN(CCC)CC(O)Cn1cc(/C=C/C(=O)c2ccc(C)cc2)c2ccccc21 (stereo not drawn),4.73 µM (active)
19,Cc1cc[n+](CC(=O)Nc2cccc(C)c2)cc1,inactive
20,CCC(=O)N1c2ccccc2CC1C(=O)NCc1ccccc1C (stereo not drawn),inactive

row,SMILES,Potency
1,Cc1ccc(Nc2nnc(SCC(=O)c3ccc(O)cc3O)s2)cc1,inactive
2,CCOc1ccccc1C(=O)Nc1nc2c(s1)CC(C)CC2 (stereo not drawn),inactive
3,Cc1cn2nc(-c3nc(C4CCCN(C(=O)c5ccc(C)c(F)c5)C4)no3)cc2c(=O)[nH]1 (stereo not drawn),inactive
4,COc1ccc(-c2cnc3[nH]cc(CC(=O)NCc4cccnc4)c3c2)cn1,6.85 µM (active)
5,c1cc(-c2noc([C@@H]3Cc4nc[nH]c4CN3CC3CCCCC3)n2)ccn1,21.7 µM (active)
6,COc1cccc(NC(=O)CN(C)C(=O)c2oc3c(ccc4ccccc43)c2C)c1,0.75 µM (active)
7,O=C(c1cn[nH]c1)N1CCC(c2nc(CCOCC3CC3)no2)C1 (stereo not drawn),inactive
8,Cc1cc(C)n(CC(=O)N2C[C@@H](COc3ccccc3)[C@H](C(N)=O)C2)n1,inactive
9,Cc1ccc(CN2CCOC[C@H]2c2ncc(C(C)(C)C)[nH]2)cc1,13.7 µM (active)
10,CCn1c2c(c(=N)c3c1CCC3)CCCC2,13.3 µM (active)
11,COc1cccc(NC(=O)[C@@H]2C[C@H](c3cccc(C(F)(F)F)c3)N(Cc3cnn(C)c3)C2)c1,inactive
12,CC(=O)N1CCN(c2nc3c(s2)CC(C(=O)NCc2cccc(Cl)c2)CC3)CC1 (stereo not drawn),inactive
13,COc1ccc(-n2c(-c3ccc(Br)cc3)c[n+]3c2CCc2ccccc2-3)cc1,4.22 µM (active)
14,Cc1noc([C@@H]2CN(C3CCSCC3)C[C@H]2CO)n1,inactive
15,O=C1NC2(CCN(Cc3ccc(OC(F)(F)F)cc3)C2)OCc2ccccc21 (stereo not drawn),inactive
16,COc1cc(OC)cc(-c2cc3nc4c(c(N5CCN(c6ncccn6)CC5)n3n2)CCCC4)c1,4.22 µM (active)
17,Cc1noc(-c2cccn3c(CNC(=O)c4cccc(N(C)C)c4)nnc23)n1,inactive
18,CCOC(=O)c1c(C)oc2c1C(=O)c1ccccc1C2=O,0.422 µM (active)
